# Data as given in PubChem BioAssay AID602429 (Sanford-Burnham Center for Chemical Genomics, 2012).
# In all, about 360,000 compounds went through this assay and about 1,200 (0.33%) were called active. Shown is part of a subset that was picked to be rich in actives. Unmarked numbers belong to inactive results. No stated cut-off is given here; in the data, active means inhibition above about 37%; inactive means the rest.
# Biological target: Small ubiquitin-related modifier 1 (Homo sapiens) (UniProt P63165)
# Sequence (P63165 whole entry, looked up): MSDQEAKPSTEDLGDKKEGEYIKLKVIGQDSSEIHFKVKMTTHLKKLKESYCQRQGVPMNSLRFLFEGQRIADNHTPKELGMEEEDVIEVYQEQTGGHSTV
# Assay: modulators of SUMO1 protein-protein interactions, primary screen, biochemical, uHTS (AID 602429)
# Conditions: SUMO1 binding to a labelled peptide, TR-FRET, 1 h; at 20 µM; active compounds read high
row,Compound,inhibition
1,COc1ccc2c(-c3ccccc3)cc(SCC(=O)N(C)C3CCS(=O)(=O)C3)nc2c1 (stereo not given),0.193%
2,COc1ccc2[nH]c3c(C)c4cc[n+](C)cc4c(C)c3c2c1,61.3% (active)
3,Cc1nc([N+](=O)[O-])cn1CC(=O)Nc1ccc2c(c1)OCO2,-6.05%
4,Cc1cc(S(=O)(=O)c2cc3ccc(O)c(C)c3oc2=O)ccc1F,-12.4%
5,COc1ccc(C)cc1N(CC(=O)NC(C)c1ccccc1)S(C)(=O)=O (stereo not given),-0.711%
6,CCN1CCCC1CNC(=O)c1cc2c(=O)n(C)c3ccccc3c2n1C (stereo not given),46.4% (active)
7,S=c1[nH]nc(-c2cccs2)n1/N=C/c1cn(-c2ccccc2)nc1-c1ccc(Cl)cc1,41.9% (active)
8,COc1ccc(CC(=O)Nc2ccc(-c3nnc(-c4ccc(C)cc4)o3)cc2)cc1,52% (active)
9,CCn1ncc(Br)c1C(=O)Nc1cc(C)ccc1F,1.78%
10,N#CC1(NC(=O)COC(=O)CSc2ccc(F)cc2)CCCCC1,1.24%
11,O=C(O)CC(CC(=O)N1CCOCC1)c1ccccc1 (stereo not given),4.09%
12,COc1ccc(S(=O)(=O)N2CCOCC2)c(C)c1C,0.744%
13,COCCOC(=O)c1c(C)oc2cc(Br)c(OCC(N)=O)cc12,-1.35%
14,Cc1cc(C)c(-c2csc(NC(=O)CCCc3nc4ccccc4c(=O)[nH]3)n2)c(C)c1,0.192%
15,CC(=O)c1c(C)[nH]c(C(=O)COC(=O)c2cccc(S(=O)(=O)N(C)c3ccccc3)c2)c1C,0.686%
16,COc1ccc(-c2nnc(SC(C)C(=O)NC3CC3)o2)cc1 (stereo not given),1.98%
17,O=C(CN1CCCCCC1)Nc1c(Cl)cc(Cl)cc1Cl,-1.26%
18,O=C(O)c1ccccc1-c1ccccc1C(=O)Nc1ccccc1Br,-0.773%
19,CCCCc1nc(SCC(=O)Nc2nnc(C(C)C)s2)n[nH]1,4.69%
20,CCOC(=O)C1=C(COC(=O)[C@H](C)NS(=O)(=O)c2ccccc2F)NC(=O)NC1C (stereo not given in full),2.53%

row,Compound,inhibition
1,O=C(Nc1ccccc1)c1ccccc1Br,41.9% (active)
2,O=C(CCS(=O)(=O)c1ccc(Br)cc1)NCCc1ccc(Cl)cc1,15.1%
3,Cc1onc(-c2ccccc2)c1C(=O)NNC(=S)NC(=O)c1ccc(F)cc1,61.3% (active)
4,O=C(COc1ccc(Cl)cc1)Nc1ccc2oc(=O)ccc2c1,4.58%
5,Cc1c(Cl)cccc1NC(=O)CCC(=O)N/N=C/c1ccco1,-6.83%
6,O=C(Nc1ccc(C2CC2(Cl)Cl)cc1)c1cccc([N+](=O)[O-])c1 (stereo not given),-19.7%
7,CCn1c(O)c2ccc(C(=O)N=NC(=O)c3cccnc3)cc2c1O,-19.8%
8,CCCCN(C)CCNC(=O)C1CCCN(S(=O)(=O)c2cccc3nsnc23)C1 (stereo not given),-32.8%
9,COc1cccc(CC(=O)N2CCCC(CCC(=O)N3CCN(c4ccccn4)CC3)C2)c1 (stereo not given),-2.38%
10,C#CC(C)(C)NC(=O)c1cnc(-c2ccccc2)nc1-c1ccccc1,1.04%
11,Cc1cc(C)n2nc(C(=O)OC(C)C(=O)c3cc(C)c(C)cc3C)nc2n1 (stereo not given),1.78%
12,NC(=S)NN=C1CCCC(C(F)(F)F)C1 (stereo not given),-4.43%
13,CCCS(=O)(=O)N1CCC(C(=O)NCCCN(C)Cc2ccccc2)CC1,3.93%
14,C=Cc1ccc(C(=O)N2CCCC(CCC(=O)N3CCN(c4ccccn4)CC3)C2)cc1 (stereo not given),58.2% (active)
15,CCCCCCC(=O)Nc1nc(C)c(-c2csc(Nc3cccc(OC)c3)n2)s1,40.2% (active)
16,O=C(Nc1cccc2c1CCCC2)c1ccc(F)cc1,-0.657%
17,COCCNC(=O)Nc1ccc2nc(-c3ccco3)c(-c3ccco3)nc2c1,64.2% (active)
18,Cc1cc(C)c2nc(NC(=O)C3CCCO3)sc2c1 (stereo not given),-1.66%
19,Cc1noc(C)c1S(=O)(=O)Nc1ccc(C(=O)O)cc1,2.25%
20,CCOC(=O)c1c(-c2cccc(N)c2)cn2ccccc12,-5.65%

row,Compound,inhibition
1,ONC(=Nc1ccccc1)c1ccccc1Cl,0.653%
2,Fc1cc(Br)ccc1NC(=S)Nc1cccnc1,-2.62%
3,O=C(Nc1nnc(SCc2c(Cl)cccc2Cl)s1)C1CCCO1 (stereo not given),4.7%
4,COc1ccc(-c2c(-c3ccc(OC)cc3O)nc(C)nc2C(F)(F)F)cc1,3.81%
5,N#C/C(=C/c1cccc([N+](=O)[O-])c1)c1nnc2n1CCCCC2,-13.1%
6,COc1ccc(CCNc2nc3ccc(C)cc3n3cnnc23)cc1OC,2.61%
7,CCN1C(=NCCc2cccnc2)N[C@@H](c2ccccc2)[C@H](C(=O)OC)[C@H]1C,-3.87%
8,COc1ccc(OC)c(NC(=S)N2CCc3ccccc3C2)c1,0.375%
9,C=C(Br)CN1CCN(CC(=C)Br)CC1,1.02%
10,CCc1nn(CC(=O)N2CCN(c3cc(C)ccc3C)CC2)c(=O)c2cc3occc3n12,2.09%
11,Cc1nc2ccccc2c(C)c1C(=O)c1ccc(F)cc1,-0.636%
12,COC(=O)c1sccc1NN1C(=O)c2ccccc2C1=O,-2.44%
13,CCOc1cc(-c2conc2N)cc(OCC)c1OCC,1.02%
14,O=C(Nc1nnc(CCc2ccccc2)s1)C1CCCO1 (stereo not given),42.9% (active)
15,CCOC(=O)C1=C(C)NC(C)=C(C(=O)OCC)C1C1=COCCO1,-7.71%
16,COc1ccc(-n2nnnc2SCC(=O)NCc2cccs2)cc1,43.1% (active)
17,COC(=O)c1cccc(NC(=O)CN2CCC(NC(=O)c3cc(OC)c(OC)c(OC)c3)CC2)c1,4.74%
18,O=C(Nc1ccccc1C(=O)NCCCn1ccnc1)c1ccc(Cl)cc1Cl,-2.3%
19,Oc1c(Cl)cc(Cl)c(Cl)c1Cc1c(O)c(Cl)cc(Cl)c1Cl,68.6% (active)
20,O=S(=O)(c1ccccc1)N1CN(Cc2ccc(F)cc2)c2nc3ccccc3nc21,-3.38%
